# Experimental data from the supplement of paper PMC11417369.
# The full ranking holds about 25,000 sequences; the median of “ln(normalized median fluorescence intensity)” is about 7.1, and the highest 2% start at about 10. The sample holds the highest values, similar sequences and a random draw of the others, so the mix is not that of the screen.
# Tested on: PfSIP2 AP2 domain 1 (GST-tagged)
# Assay: gcPBM binding intensity (ln(normalized median fluorescence intensity)); higher = stronger DNA binding
# Summary of the method: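 Binding intensity is the highest Masliner-normalised natural-log median intensity over replicate spots in either probe orientation. To obtain it, GST-tagged P. falciparum DNA-binding domains made in E. coli were incubated for 1 h on an Agilent 4 × 180k array of primer-extended double-stranded 36-bp intergenic genomic probes plus negative controls. Detection used Alexa488 anti-GST antibody with scanning at 488 nm.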
row,Sequence,gcPBM binding intensity (ln)
1,TAAATTGAGTATATTACACACATATAAATATATTAT [CACACA_site4027],6.88
2,TTTCCTCATTTTATCATACACACTTGTTTATATGTG [CACACA_site8202],6.92
3,GTAAATATTAATAAAAGTACATATGTAGCATATGGA [XGTACX_site5219],7.09
4,TCATTTTAAATATGTGTGCACGTTATAATTTACACA,9.54
5,TATATATTTCGGTGTGCACACTTTTTATTTTTATCC [CACACA_site1726],8.4
6,TGGAGGTCAGTTCACAGTACCCAGAAAACTCTACGA [XGTACX_site2561],6.58
7,AAAGAATTATATAAGGTGCACGAATGTTTCTTTAAT,10.9
8,TGCATAATTAAAAATGGTACACTGTATTTATAATAT [XGTACX_site1575],7.13
9,ATATATATGTATATAACATGCAACATTTAATAATAA [TGCATGCA_site1018],7.18
10,ACACATAATATAAAGGTGCTATATTGTATTCATTTT [GTGCAC_site9457],8.36
11,AAGGCAAGCACTTAAACATGCATATAATAATATCAT [TGCATGCA_site698],7.36
12,TTTTGTTTTTAGTTTATACACACCATATTAATATAA [CACACA_site3102],7.27
13,ATTATTATTATATATGCATGTAAAATATTAAAGTAC [TGCATGCA_site914],7.59
14,AAATAAGAAAATCATAGTACATAGGAATAGAAGAAC [XGTACX_site3135],7.59
15,GCAAATCATGCTATGGTGCATATGTAAGATGAGCAT,10.6
16,ATATTTTTATATGAGGTGCATATAATGACAATTAAG,10.6
17,TAGATTATTATACTAGTGCAAATTATTTAAGAAAAA,8.09
18,CATAAGAAAATAAAAACATGCACATAAGAAATATAC [TGCATGCA_site842],7.97
19,CATAAATAAGCTTTAGTGCATTATATTTAAATTTTT,7.29
20,AATTATTGTGAAGGGAAAACAAAAAAGTTTATAATT [CACACA_negctrl_site1337],6.87
21,ATCATTCCACTTTTCACACATATCTCTATTTCTATC [CACACA_site4723],7.37
22,TTTTATTATATGGAGGTGCATATATAATAATATAAT [GTGCAC_site9477],11
23,AATGTACCCACACCCACACACAAACAAATATATATA [CACACA_site2751],7.47
24,AAAAAAAAAAGAAACACACACATTTGTCTATAATAT [CACACA_site7063],6.8
25,TAATATTTTAATTGTGTGCACATTAATATTATAAAA,9.3
26,AAAAAAAAAAAAAACACACACATGCACATCATATTA [CACACA_site4467],7.43
27,AATATTTTATTTTGGGTGCAAAAGAATATTATTTCA,10.4
